Measurements as given in PubChem BioAssay.

What was measured:
[1] = system: Human papillomavirus type 1a protein E7 (residues 44-93); test: small molecules binding HPV E7 44-93 – biochemical, small-molecule microarray, residues 44-93, 635 nm fluorescence, primary screen (AID 1108); conditions: fluorescence 635 nm, higher = more signal;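 also: E7 fragment applied at 1 µg/mL in TBST for 1 h at 4 C; score combines spot fluorescence with its signal to noise ratio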
[2] = hepatitis C replication reporter changes, two-sided – Huh7 cells, luciferase reporter, HCV replication inhibitor project, primary screen (AID 1109); conditions: Huh7 HCV replicon luciferase reporter, 48 h; higher = more signal;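 also: huh7 hepatoma cells harbouring a luciferase neomycin HCV replicon reporter; luciferase luminescence as measure of HCV replicon replication; test concentration not given here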
[3] = target: Left-right determination factor 2 (Homo sapiens) (UniProt O00292); test: small molecules binding LEFTY2 protein – biochemical, small-molecule microarray, 635 nm fluorescence scan, primary screen (AID 1110); conditions: higher = more signal
Sequence of Left-right determination factor 2 (Homo sapiens) (O00292 whole entry, looked up): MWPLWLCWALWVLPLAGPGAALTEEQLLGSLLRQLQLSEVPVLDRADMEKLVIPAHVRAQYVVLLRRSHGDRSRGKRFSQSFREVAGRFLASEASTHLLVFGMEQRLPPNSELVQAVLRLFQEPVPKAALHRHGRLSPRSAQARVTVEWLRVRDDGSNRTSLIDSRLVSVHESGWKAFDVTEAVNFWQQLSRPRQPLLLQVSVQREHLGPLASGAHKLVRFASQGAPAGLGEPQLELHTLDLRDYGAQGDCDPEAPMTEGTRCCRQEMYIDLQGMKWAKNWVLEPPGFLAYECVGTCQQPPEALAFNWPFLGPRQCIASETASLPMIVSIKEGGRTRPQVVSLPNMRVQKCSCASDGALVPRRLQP

[4] = target: Calmodulin-1 (Homo sapiens) (UniProt P0DP23); test: small molecules binding calmodulin-1 with EGTA – biochemical, small-molecule microarray, Cy5-labelled CALM1, profiling panel (AID 1111); conditions: Cy5-CALM1 binding fluorescence, higher = more signal;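 also: labelled calmodulin applied in Tris saline Tween buffer holding calcium plus EGTA and DTT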
[5] = target: Calmodulin-1 (Homo sapiens) (UniProt P0DP23); test: small molecules binding Ca-loaded calmodulin-1 – biochemical, small-molecule microarray, Cy5-labelled CALM1, plus calcium, artefact control for SMM control-protein annotation, profiling panel (AID 1112); conditions: Cy5-CALM1 binding fluorescence, higher = more signal;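 also: score merges spot fluorescence with signal to noise from triplicate slides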
[6] = probe aWnt5a binding to arrayed compounds – biochemical, biotinylated probe, 635/667 nm fluorescence, primary screen (AID 1113); conditions: small-molecule microarray, higher = more signal;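 also: score merges 667 nm fluorescence intensity with signal-to-noise per printed feature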
[7] = probe aShh binding to arrayed compounds – biochemical, biotinylated probe, 635/667 nm fluorescence, primary screen (AID 1114); conditions: small-molecule microarray, higher = more signal;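 also: probe is biotin-labelled aShh protein from a stem cell growth factor screen; measures binding of labelled protein to compounds printed on the slide; score merges feature fluorescence at 667 nm with signal-to-noise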
[8] = probe aNog binding to arrayed compounds – biochemical, biotinylated probe, 635/667 nm fluorescence, primary screen (AID 1115); conditions: small-molecule microarray, higher = more signal;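 also: probe is biotinylated aNog protein used at 0.15 µg/mL for 1 h at 4 C; z-score combines 667 nm fluorescence of each spot with its signal to noise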
[9] = target: Torsin-1A-interacting protein 1 (Homo sapiens) (UniProt Q5JTV8); test: compound microarray binding of lysate hLAP1 – cell lysate, small-molecule microarray, COS7 lysate, 635/667 nm fluorescence, primary screen (AID 1116); conditions: 635 nm fluorescence, higher = more signal
Sequence of Torsin-1A-interacting protein 1 (Homo sapiens) (Q5JTV8 whole entry, looked up): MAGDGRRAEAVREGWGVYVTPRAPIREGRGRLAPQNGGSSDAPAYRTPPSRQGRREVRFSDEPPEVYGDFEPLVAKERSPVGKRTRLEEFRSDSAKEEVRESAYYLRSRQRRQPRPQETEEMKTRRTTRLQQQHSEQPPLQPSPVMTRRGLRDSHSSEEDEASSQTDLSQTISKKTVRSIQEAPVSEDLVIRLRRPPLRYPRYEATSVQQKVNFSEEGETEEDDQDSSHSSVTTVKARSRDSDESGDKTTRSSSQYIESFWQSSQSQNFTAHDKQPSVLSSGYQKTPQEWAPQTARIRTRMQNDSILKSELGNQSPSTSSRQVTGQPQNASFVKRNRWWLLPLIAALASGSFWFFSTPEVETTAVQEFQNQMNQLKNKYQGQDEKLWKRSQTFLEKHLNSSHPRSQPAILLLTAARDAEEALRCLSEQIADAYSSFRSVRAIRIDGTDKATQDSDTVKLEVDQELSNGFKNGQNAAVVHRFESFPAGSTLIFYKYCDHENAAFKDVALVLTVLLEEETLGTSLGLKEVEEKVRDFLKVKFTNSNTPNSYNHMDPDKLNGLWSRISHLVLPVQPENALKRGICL

[10] = target: Alpha-bungarotoxin (Bungarus multicinctus) (UniProt P60615); test: compounds binding labelled alpha-BTX control protein – biochemical, small-molecule microarray, Alexa647 label, 635/667 nm fluorescence, artefact control for SMM control protein annotation, profiling panel (AID 1117); conditions: alpha-BTX-A647 binding fluorescence, higher = more signal
Sequence of Alpha-bungarotoxin (Bungarus multicinctus) (P60615 whole entry, looked up): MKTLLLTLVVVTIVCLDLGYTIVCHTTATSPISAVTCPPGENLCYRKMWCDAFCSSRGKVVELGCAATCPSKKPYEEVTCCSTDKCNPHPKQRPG

Compound `C[C@]1(C(=O)O)c2ccccc2C(=O)N(Cc2cc(F)cc(C(F)(F)F)c2)[C@H]1c1ccc(CO)cc1` has a composite z-score [1] of 0.156, a z-score [2] of 0.475 and a composite z-score [3] of 0.324. The composite z-score [4] was -0.16, the composite z-score [5] was -0.348 and the composite z-score [6] was 0.0044. For the same compound, the composite z-score [7] was -0.0035, the composite z-score [8] was -0.0446 and the composite z-score [9] was -0.0131. The composite z-score [10] was -0.408.

Compound `COCCOC(=O)N1C(=O)[C@@]2(c3ccccc31)[C@H](c1ccc(O)cc1)N1[C@H](c3ccccc3)[C@H](c3ccccc3)OC(=O)[C@H]1[C@@H]2C(=O)N1CCCCCCC1` has a composite z-score [1] of 1.34, a z-score [2] of -2.23 and a composite z-score [3] of 1.51. For the same compound, the composite z-score [4] was 2.52, the composite z-score [5] was 1.34 and the composite z-score [6] was 0.65. It also gave a composite z-score [7] of 3.03, a composite z-score [8] of 3.42 and a composite z-score [9] of 4.5. For the same compound, the composite z-score [10] was 3.04.

`CCCN1C(=O)[C@]2(CCC(=O)OC(C)(C)C)N=C(c3ccc(OCCCO)cc3)O[C@@H]2c2ccccc21` gave a composite z-score [1] of 1.17, a z-score [2] of -2.87 and a composite z-score [3] of -0.399. For the same compound, the composite z-score [4] was -0.0977, the composite z-score [5] was -0.148 and the composite z-score [6] was -0.124. For the same compound, the composite z-score [7] was 0.0469, the composite z-score [8] was 0.175 and the composite z-score [9] was 3.34. It also gave a composite z-score [10] of 0.28.

Work on `NC(=O)N1C(=O)C2C(C1=O)C1C=C(CCCO)C2C(C2CC2)N1Cc1sc2ccccc2c1Cl` (stereo not given) yielded a composite z-score [1] of 0.173, a z-score [2] of -1.63 and a composite z-score [3] of 0.138. It also gave a composite z-score [4] of 1.42, a composite z-score [5] of 0.459 and a composite z-score [6] of -0.0685. It also gave a composite z-score [7] of 0.138, a composite z-score [8] of 0.654 and a composite z-score [9] of 1.19. For the same compound, the composite z-score [10] was 1.67.

Work on `O=C(NC1CC1)[C@@H]1c2ccccc2C(=O)N(Cc2ccc(OC(F)(F)F)cc2)[C@H]1c1ccc(CO)cc1` yielded a composite z-score [1] of 1.13, a z-score [2] of -1.06 and a composite z-score [3] of 0.108. For the same compound, the composite z-score [4] was 0.168, the composite z-score [5] was 1.06 and the composite z-score [6] was -0.0758. It also gave a composite z-score [7] of -0.0735, a composite z-score [8] of -0.399 and a composite z-score [9] of -0.436. It also gave a composite z-score [10] of -0.258.

With `C=C(CCCC)/C(=C/C[C@@H](OC(C)=O)c1ccc(CO)o1)c1cnc2ccccc2c1` the composite z-score [1] was 1.42, the z-score [2] was -0.756 and the composite z-score [3] was 0.735. It also gave a composite z-score [4] of 0.626, a composite z-score [5] of -0.764 and a composite z-score [6] of -0.0704. It also gave a composite z-score [7] of 0.147, a composite z-score [8] of -0.0719 and a composite z-score [9] of 1.69. The composite z-score [10] was 1.15.

For `CC(C)(C)N1CC=CC23O[C@@H]4C=CCOC(=O)[C@@H]4[C@H]2C(=O)N(CCO)[C@@H]3C1=O` (stereo not given in full), the composite z-score [1] was 0.0175, the z-score [2] was -0.471 and the composite z-score [3] was -1.37. For the same compound, the composite z-score [4] was -0.605, the composite z-score [5] was 0.546 and the composite z-score [6] was -0.15. The composite z-score [7] was 0.0136, the composite z-score [8] was -0.364 and the composite z-score [9] was -0.843. The composite z-score [10] was -0.7.

Work on `N#Cc1ccc(C(O)C2C=CC3C(=O)NC(=O)C3N2Nc2ccc(Cl)cc2Cl)cc1` (stereo not given) yielded a composite z-score [1] of 0.544, a z-score [2] of -0.436 and a composite z-score [3] of -0.535. The composite z-score [4] was 1.69, the composite z-score [5] was 0.635 and the composite z-score [6] was 0.0438. It also gave a composite z-score [7] of 0.296, a composite z-score [8] of 0.732 and a composite z-score [9] of 2.08. The composite z-score [10] was 0.531.

Work on `C=CCN1C(=O)[C@@]2(O[C@@H](CCn3cc([C@H](O)c4ccccc4)nn3)[C@H]([Si](C)(C)c3ccc(OC)cc3)[C@H]2C)c2cc(N3C(=O)c4cccc5cccc3c45)ccc21` yielded a composite z-score [1] of -0.18, a z-score [2] of -3.74 and a composite z-score [3] of -0.898. It also gave a composite z-score [4] of 0.178, a composite z-score [5] of 0.872 and a composite z-score [6] of -0.178. It also gave a composite z-score [7] of -0.138, a composite z-score [8] of 0.205 and a composite z-score [9] of -0.236. The composite z-score [10] was -0.0541.

In the case of `O=C(NCc1ccc(F)cc1)[C@H]1C[C@H]2C(=O)N3CCC[C@H]3C(=O)N2[C@H]1c1ccc(O)cc1`, the composite z-score [1] is reported as -0.512, the z-score [2] is reported as 0.85 and the composite z-score [3] is reported as 0.124. It also gave a composite z-score [4] of -0.178, a composite z-score [5] of -0.386 and a composite z-score [6] of -0.176. For the same compound, the composite z-score [7] was -0.366, the composite z-score [8] was -0.344 and the composite z-score [9] was 0.424. The composite z-score [10] was -0.374.

With `COCCCNC(=O)[C@@H]1c2ccccc2C(=O)N(Cc2ccc(OC(F)(F)F)cc2)[C@H]1c1ccc(CO)cc1` the composite z-score [1] was 1.1, the z-score [2] was -0.223 and the composite z-score [3] was 0.0983. The composite z-score [4] was 0.0389, the composite z-score [5] was -0.269 and the composite z-score [6] was 0.0215. The composite z-score [7] was -0.0035, the composite z-score [8] was -0.553 and the composite z-score [9] was 0.378. It also gave a composite z-score [10] of 0.516.

Compound `COc1cc(CO)cc(I)c1O[C@H]1C=C(C(=O)NCCO)C[C@@H]2O[C@H]12` has a composite z-score [1] of 1.4, a z-score [2] of -1.32 and a composite z-score [3] of 0.873. It also gave a composite z-score [4] of 3.38, a composite z-score [5] of 1.48 and a composite z-score [6] of 0.055. It also gave a composite z-score [7] of -0.352, a composite z-score [8] of -0.646 and a composite z-score [9] of 1.94. For the same compound, the composite z-score [10] was 2.81.

Work on `CC(C)(C)N1CC=CC23O[C@@H]4C=CCCOC(=O)C4[C@H]2C(=O)N(CCCCCCO)[C@@H]3C1=O` (stereo not given in full) yielded a composite z-score [1] of 0.315, a z-score [2] of 0.0358 and a composite z-score [3] of -0.807. The composite z-score [4] was -0.338, the composite z-score [5] was 0.195 and the composite z-score [6] was -0.167. For the same compound, the composite z-score [7] was -0.352, the composite z-score [8] was -0.0207 and the composite z-score [9] was 0.348. It also gave a composite z-score [10] of 1.07.

In the case of `CC1CC/C=C\[C@H]2OC34C=CCN(c5ccc6ccccc6c5)C(=O)[C@H]3N(C(C)CO)C(=O)[C@@H]4C2C(=O)O1` (stereo not given in full), the composite z-score [1] is reported as -1.11, the z-score [2] is reported as -0.942 and the composite z-score [3] is reported as -0.82. For the same compound, the composite z-score [4] was -0.69, the composite z-score [5] was -0.607 and the composite z-score [6] was -0.146. For the same compound, the composite z-score [7] was -0.291, the composite z-score [8] was -0.21 and the composite z-score [9] was -0.26. For the same compound, the composite z-score [10] was -0.758.

`CC(C)OC(=O)CC(=O)CC(O)c1cccc([N+](=O)[O-])c1` (stereo not given) showed a composite z-score [1] of 1.31, a z-score [2] of -1.6 and a composite z-score [3] of 0.117. For the same compound, the composite z-score [4] was 0.834, the composite z-score [5] was 0.17 and the composite z-score [6] was 0.264. For the same compound, the composite z-score [7] was 0.418, the composite z-score [8] was -0.138 and the composite z-score [9] was 1.24. It also gave a composite z-score [10] of 0.288.

`COCCOC(=O)N1C(=O)[C@@]2(c3cc(C#CCCO)ccc31)[C@H](C(N)=O)[C@H]1C(=O)O[C@H](c3ccccc3)[C@H](c3ccccc3)N1[C@@H]2c1ccccc1OCCO` showed a composite z-score [1] of 0.99, a z-score [2] of -2.12 and a composite z-score [3] of 0.432. It also gave a composite z-score [4] of 1.03, a composite z-score [5] of 0.114 and a composite z-score [6] of -0.0445. It also gave a composite z-score [7] of -0.0165, a composite z-score [8] of 0.135 and a composite z-score [9] of 1.08. It also gave a composite z-score [10] of 2.08.

`O=C1O[C@@H](c2ccccc2)[C@@H](c2ccccc2)N2[C@@H](c3ccc(OCCO)cc3)[C@]3(C(=O)Nc4ccc(C#CCCO)cc43)[C@@H](C(=O)O)[C@H]12` showed a composite z-score [1] of 1.08, a z-score [2] of -0.22 and a composite z-score [3] of 0.687. It also gave a composite z-score [4] of 2.03, a composite z-score [5] of 0.408 and a composite z-score [6] of 0.663. It also gave a composite z-score [7] of 0.582, a composite z-score [8] of 2.45 and a composite z-score [9] of 1.99. For the same compound, the composite z-score [10] was 1.95.

Compound `COc1ccc([Si](C)(C)[C@H]2[C@H](CC(=O)N3Cc4ccccc4C[C@H]3CO)O[C@@]3(C(=O)N(C)c4ccccc43)[C@@H]2C)cc1` has a composite z-score [1] of 1.42, a z-score [2] of -4.34 and a composite z-score [3] of 0.77. The composite z-score [4] was 0.125, the composite z-score [5] was -1.29 and the composite z-score [6] was -0.124. It also gave a composite z-score [7] of -0.0146, a composite z-score [8] of -0.299 and a composite z-score [9] of 0.712. For the same compound, the composite z-score [10] was 2.48.

In the case of `COc1cc(OC)c(C(O)C2C=CC3C(=O)N(c4ccccc4)C(=O)C3N2Nc2ccc(C(C)C)cc2)cc1Br` (stereo not given), the composite z-score [1] is reported as 1.22, the z-score [2] is reported as -0.533 and the composite z-score [3] is reported as 0.513. The composite z-score [4] was 1.34, the composite z-score [5] was 0.382 and the composite z-score [6] was 0.238. For the same compound, the composite z-score [7] was 0.158, the composite z-score [8] was 1.68 and the composite z-score [9] was 0.695. The composite z-score [10] was 1.92.
